# According to PubChem BioAssay (NCATS):
# Records with an inconclusive call do not appear. Where a call stands in place of a potency, no number is given. Calls of active or inactive are those of the source. Calls follow the shape of the dose curve; as a rule, active = well fitted curve in the direction sought with a large enough effect; inconclusive = small, poorly fitted or top-dose-only effect, or another doubt; inactive = no such curve, though single readings can be large; an effect the other way counts as inactive or inconclusive.
# Experiments:
# [1] = Quantitative High-Throughput drug screen in 47 multiple myeloma cell lines against the NCATS MIPE library collection: INA6_PLB cell viability assay (AID 1918965; also: nearly all actives have a fitted effect of over 55% in size)
# Outline: (§1)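 qHTS of the MIPE 4.0 collection: 500 myeloma cells/well, 48 h drug exposure at 37C in 5% CO2, then CellTiter-Glo for 5 min at room temperature before luminescence reading.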
# [2] = Quantitative High-Throughput drug screen in 47 multiple myeloma cell lines against the NCATS MIPE library collection: H1112_PLB cell viability assay (AID 1918967; also: nearly all actives have a fitted effect of over 30% in size)
# Outline: (§2)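 Approved and investigational drugs from MIPE 4.0 were added by pin tool to 500 cells per well. After 48 hours at 37C, ATP-based CellTiter-Glo luminescence indicated remaining viability.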
# [3] = Quantitative High-Throughput drug screen in 47 multiple myeloma cell lines against the NCATS MIPE library collection: Karpas25_ECACC cell viability assay (AID 1918968; also: nearly all actives have a fitted effect of over 35% in size)
# Outline: as §2
# [4] = Quantitative High-Throughput drug screen in 47 multiple myeloma cell lines against the NCATS MIPE library collection: MMM1_PLB cell viability assay (AID 1918976); also: nearly all actives have a fitted effect of over 35% in size
# Outline: (§3)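 Viability after 48 h drug exposure was measured as ATP-dependent luminescence. Cells, 500 per well, sat at 37 °C under 5% CO2; DMSO wells set 100%, media-only wells 0%.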
# [5] = Quantitative High-Throughput drug screen in 47 multiple myeloma cell lines against the NCATS MIPE library collection: NCIH929_DSMZ cell viability assay (AID 1918978); also: nearly all actives have a fitted effect of over 35% in size
# Outline: as §3
# [6] = Quantitative High-Throughput drug screen in 47 multiple myeloma cell lines against the NCATS MIPE library collection: LP1_DSMZ cell viability assay (AID 1918982); also: nearly all actives have a fitted effect of over 35% in size
# Outline: as §3
# [7] = Quantitative High-Throughput drug screen in 47 multiple myeloma cell lines against the NCATS MIPE library collection: KMS34_JCRB cell viability assay (AID 1918985); also: nearly all actives have a fitted effect of over 40% in size
# Outline: as §3
# [8] = Quantitative High-Throughput drug screen in 47 multiple myeloma cell lines against the NCATS MIPE library collection: KMS27_JCRB cell viability assay (AID 1918970); conditions: KMS27 myeloma cells, CellTiter-Glo ATP viability, 48 h; viability (% of DMSO): at 45.8 µM (top of the series); also: nearly all actives have a fitted effect of over 30% in size
# Outline: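 Luminescent ATP read-out (CellTiter-Glo, 5 min at room temperature) after 48 h compound exposure of 500 KMS27_JCRB cells per well; DMSO wells define full viability and media-only wells zero.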
# [9] = Quantitative High-Throughput drug screen in 47 multiple myeloma cell lines against the NCATS MIPE library collection: KMS12BM_JCRB cell viability assay (AID 1918971); also: nearly all actives have a fitted effect of over 35% in size
# Outline: as §1
# [10] = Quantitative High-Throughput drug screen in 47 multiple myeloma cell lines against the NCATS MIPE library collection: KMS12PE_JCRB cell viability assay (AID 1918972); also: nearly all actives have a fitted effect of over 30% in size
# Outline: as §1
# [11] = Quantitative High-Throughput drug screen in 47 multiple myeloma cell lines against the NCATS MIPE library collection: KMS26_JCRB cell viability assay (AID 1918975); also: nearly all actives have a fitted effect of over 45% in size
# Outline: as §1
# [12] = Quantitative High-Throughput drug screen in 47 multiple myeloma cell lines against the NCATS MIPE library collection: MOLP8_DSMZ cell viability assay (AID 1918977); also: nearly all actives have a fitted effect of over 45% in size
# Outline: as §3
# [13] = Quantitative High-Throughput drug screen in 47 multiple myeloma cell lines against the NCATS MIPE library collection: OCIMY1_PLB cell viability assay (AID 1918979); also: nearly all actives have a fitted effect of over 35% in size
# Outline: as §3
# [14] = Quantitative High-Throughput drug screen in 47 multiple myeloma cell lines against the NCATS MIPE library collection: MM1R_ATCC cell viability assay (AID 1918981); also: nearly all actives have a fitted effect of over 35% in size
# Outline: as §3
# [15] = Quantitative High-Throughput drug screen in 47 multiple myeloma cell lines against the NCATS MIPE library collection: KMS28PE_JCRB cell viability assay (AID 1918983); also: nearly all actives have a fitted effect of over 35% in size
# Outline: as §3
# [16] = Quantitative High-Throughput drug screen in 47 multiple myeloma cell lines against the NCATS MIPE library collection: L363_DSMZ cell viability assay (AID 1918984); also: nearly all actives have a fitted effect of over 40% in size
# Outline: as §3
# [17] = Quantitative High-Throughput drug screen in 47 multiple myeloma cell lines against the NCATS MIPE library collection: MM1S_ATCC cell viability assay (AID 1918980); also: nearly all actives have a fitted effect of over 45% in size
# Outline: as §3
# [18] = Quantitative High-Throughput drug screen in 47 multiple myeloma cell lines against the NCATS MIPE library collection: KMS20_JCRB cell viability assay (AID 1918973); also: nearly all actives have a fitted effect of over 45% in size
# Outline: as §2
# [19] = Quantitative High-Throughput drug screen in 47 multiple myeloma cell lines against the NCATS MIPE library collection: KMS21BM_JCRB cell viability assay (AID 1918974); conditions: ATP luminescence, 48 h; viability: at 45.8 µM (top of the series)
# Outline: as §2
# Potency is read from the fitted curve at half-maximal effect.
Structure (SMILES),Potency [1],Potency [2],Potency [3],Potency [4],Potency [5],Potency [6],Potency [7],Potency [8],Potency [9],Potency [10],Potency [11],Potency [12],Potency [13],Potency [14],Potency [15],Potency [16],Potency [17],Potency [18],Potency [19]
CC(=O)NC(CS)C(=O)O (configuration not stated),2.96 µM (active),inactive,inactive,18.7 µM (active),inactive,inactive,inactive,,,,,,,,,,,,
CC(C)N(CC[C@H](c1ccccc1)c1cc(CO)ccc1O)C(C)C,inactive,,inactive,,inactive,inactive,inactive,inactive,inactive,inactive,inactive,inactive,inactive,inactive,inactive,inactive,,,
C[C@H]1O[C@H](O[C@H]2[C@H](O)[C@@H](O)[C@@H](O[C@H]3[C@H](O)[C@@H](O)C(O)O[C@H]3CO)O[C@H]2CO)[C@H](O)[C@@H](O)[C@H]1N[C@H]1C=C(CO)[C@@H](O)[C@H](O)[C@@H]1O (some centres not stated),inactive,inactive,,,,inactive,inactive,,,,inactive,,inactive,inactive,inactive,20.9 µM (active),inactive,,
CCOC(=O)[C@H](CCc1ccccc1)N[C@@H](C)C(=O)N1[C@@H](C(=O)O)C[C@H]2CCC[C@@H]21,7.43 µM (active),14.8 µM (active),,18.7 µM (active),7.43 µM (active),,26.4 µM (active),7.43 µM (active),23.5 µM (active),7.43 µM (active),,,26.4 µM (active),16.6 µM (active),23.5 µM (active),7.43 µM (active),2.64 µM (active),4.69 µM (active),5.26 µM (active)
Cn1cc(C=CC(=O)c2cccc(F)c2)cc1C=CC(=O)NO,8.33 µM (active),,,,20.9 µM (active),,16.6 µM (active),14.8 µM (active),,14.8 µM (active),16.6 µM (active),16.6 µM (active),,16.6 µM (active),,11.8 µM (active),14.8 µM (active),,4.69 µM (active)
OCc1ccccc1O[C@@H]1O[C@H](CO)[C@H](O)[C@H](O)[C@H]1O,13.2 µM (active),,inactive,,11.8 µM (active),,inactive,inactive,,inactive,inactive,,inactive,inactive,inactive,inactive,20.9 µM (active),,
C#C[C@]1(O)CC[C@@H]2[C@@H]3CCC4=CC(=O)CC[C@@H]4[C@H]3CC[C@@]21CC,inactive,inactive,,9.35 µM (active),inactive,inactive,inactive,inactive,1.48 µM (active),inactive,inactive,23.5 µM (active),inactive,inactive,inactive,0.0083 µM (active),,,
C=C(C)[C@@H]1CC[C@]2(C(=O)O)CC[C@]3(C)[C@H](CC[C@@H]4[C@@]5(C)CC[C@H](O)C(C)(C)[C@@H]5CC[C@]43C)[C@@H]12,inactive,inactive,,,,,inactive,inactive,,0.0372 µM (active),inactive,inactive,inactive,inactive,3.72 µM (active),inactive,inactive,,
Cn1cc(-c2ccc3ncc(Cc4ccc5ncccc5c4)n3n2)cn1,13.2 µM (active),inactive,inactive,,inactive,inactive,inactive,,,,inactive,inactive,inactive,inactive,inactive,,inactive,,
Nc1nc2c(c(=O)[nH]1)N(C=O)[C@H](CNc1ccc(C(=O)N[C@@H](CCC(=O)O)C(=O)O)cc1)CN2,inactive,inactive,,,inactive,,inactive,inactive,inactive,inactive,,,inactive,,,,,,
N#CC(=C(N)Sc1ccc(N)cc1)c1ccccc1C(F)(F)F,8.33 µM (active),3.32 µM (active),,,1.05 µM (active),16.6 µM (active),,,7.43 µM (active),inactive,,,,14.8 µM (active),6.62 µM (active),,,0.469 µM (active),
CC1(C)CC(O)CC(C)(C)N1[O],inactive,,inactive,,inactive,inactive,,inactive,inactive,inactive,inactive,,inactive,inactive,inactive,inactive,,,
N#CC(=C(O)c1ccc(Cl)cc1Cl)c1nc2cc(Cl)ccc2c(=O)[nH]1,inactive,,,inactive,inactive,inactive,,inactive,inactive,inactive,,,,inactive,inactive,inactive,inactive,inactive,
Cc1cn([C@@H]2O[C@H](CO)[C@@H](O)[C@H]2F)c(=O)[nH]c1=O,inactive,inactive,,,inactive,,inactive,,,13.2 µM (active),,,inactive,inactive,inactive,,,,
COC(=O)C=CC(=O)OC,18.7 µM (active),,1.48 µM (active),,0.264 µM (active),inactive,,,inactive,inactive,,,,23.5 µM (active),inactive,,1.66 µM (active),2.64 µM (active),
